Among the data in PubChem BioAssay (NCI) are growth inhibition values, retold here.

The panel holds about 79,000 compounds, 15% with a hit somewhere; the sample as a whole holds those more often. A number with no mark means an inactive call. No stated cut-off is given here; in the data, active means growth inhibition above about 70%; inactive means the rest.

The nature of this experiment: NCI Yeast Anticancer Drug Screen. Data for the sgs1 mgt1 strain (AID 161).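 Further: 0% = growth of cultures given vehicle only.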 As to conditions: S. cerevisiae sgs1 mgt1 strain, at 50.0 µM, active compounds read high. Summed up:
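Genetically altered yeast, compound exposure, growth inhibition relative to vehicle.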
In the case of `CCCN1C(=O)c2cc(=O)n(Cc3ccccc3)c(O)c2C1C` (centres undefined), the growth inhibition was 4.7%. For `CC(=O)/C=C(O)/C=C/c1ccccc1`, the growth inhibition is -12.9%. In the case of `C1CCCNCCNCCNCC1` it was -18.9%; in that of `O=NNc1ccnc(-c2cc(NN=O)ccn2)c1`, 6.3%.

`CCC1(C(Cl)(Cl)Cl)C=CC(=O)C=C1`: the growth inhibition was -1.85%.

Turning to `CCCCCCc1cc(C(=O)N/N=C/c2ccccc2O)c2ccccc2n1`, the growth inhibition is 16%. As for `Cc1ccc(CNC(=O)Nc2cccc(Cl)c2)cc1C`, the growth inhibition is 7.05%.

For `O=C(O)CCC(=O)c1ccc2c3c1CCCC3CC2` (centres undefined), the growth inhibition was 48.5%.

In the case of `CCOC(=O)C1=CC(C)(C(=O)OCC)Nc2c(nc(SC)n(C)c2=O)N1` (centres undefined), the growth inhibition is -16.3%.

For the compound `COc1ccc(C(C)c2cc3c(cc2OC)OCO3)cc1` (centres undefined), the growth inhibition is 15.2%. For `COc1ccccc1/C=C1/Sc2scc(CC(=O)Nc3ccccc3)[n+]2C1=O`, the growth inhibition is 23.6%. Turning to `NC(=O)C(=O)NNC(=O)Nc1ccc(Cl)cc1`, the growth inhibition was 7.8%.

In the case of `COc1ccc(N2C(=O)C3CC(c4ccc(Br)cc4)c4c([nH]c5ccccc45)C3C2=O)cc1` (centres undefined), the growth inhibition was 5.55%. For `O=N[O-].O=N[O-].[Co].[NH-]CC[N-]CC[N-]CC[NH-]` the value was 1.9%; for `COc1cccc2c1oc(=O)c1ccccc12`, -19.6%. For `O=C1[C@H]2ON(c3ccccc3)C(c3ccc(Cl)cc3)[C@H]2C(=O)N1c1ccc(Cc2ccc(N3C(=O)[C@@H]4ON(c5ccccc5)C(c5ccc(Cl)cc5)[C@@H]4C3=O)cc2)cc1` (some centres undefined) the value was 0.2%. As for `Cc1ccc(C(=O)C2CC2c2ccccc2)cc1` (centres undefined), the growth inhibition was -13.7%. In the case of `Cc1cc(Cl)c(C)c(C)c1O` it was -20.2%; in that of `COC(=O)/C(=N\NC(N)=O)C(C#N)c1ccccc1` (centres undefined), -5.75%. In the case of `CC(=O)NC1C(=O)N(c2ccccc2)N=C1C` (centres undefined), the growth inhibition is -0.7%. `C/C(=N\NC(N)=S)c1ccc(/C(C)=N/NC(N)=S)cc1`: the growth inhibition is 0.8%. On to `Nc1c(-c2nc3ccccc3[nH]2)sc(=S)n1-c1ccc(Cl)cc1`, for which the growth inhibition was 2.75%. As to `COc1cccc(/C(C=O)=C(\Cl)c2ccc(OC)c(OC)c2)c1`, the growth inhibition was 12.4%. In the case of `CCCCC1(CCO)C(=O)N=C(N)NC1=O` (centres undefined) it was -8.05%.
